From PubChem BioAssay (Tox21)
Several values for one entry are separate records, joined by “and”; a condition that tells them apart may be missing. Identical values can stand only once. Records with an inconclusive call do not appear. Entries that show only a call come without a potency. Activity calls are given as the source filed them. Calls come from the whole dose curve.

Test: qHTS assay for small molecule agonists of the p53 signaling pathway (AID 651631); note: nearly all actives have a fitted effect of over 15% in size
Conditions: HCT-116 p53RE-bla reporter, beta-lactamase FRET ratio, 16 h; series mostly up to 73.3 µM
Source text: U.S. Tox21 Program National Center for Advancing Translational Sciences [NCATS] NIH Chemical Genomics Center [NCGC] U.S. Environmental Protection Agency [EPA] National Institutes of Environmental Health Sciences [NIEHS] National Toxicology Program [NTP] U.S. Food and Drug Administration [FDA] Tox21 Assay Overview: p53, a tumor suppressor protein, is activated following cellular insult, including DNA damage and other cellular stresses. The activation of p53 regulates cell fate by inducing DNA repair, cell cycle arrest, apoptosis, or cellular senescence. The activation of p53, therefore, is a good indicator of DNA damage and other cellular stresses. The CellSensor p53RE-bla HCT-116 cell line (Invitrogen) contains a stably integrated beta-lactamase reporter gene under control of the p53 response elements. The activation of the reporter gene under culture conditions can be detected by fluorescence intensity. This cell line was used to screen the Tox21 compound library in a 1536-well plate format and to identify agonists that activate the p53 signaling pathway.
Tox21 Assay Protocol Summary: The p53RE-bla cells were dispensed at 4,000 cells/5 ul/well in 1536-well black wall/clear bottom plates using a Multidrop dispenser. After the assay plates were incubated at a 37 C/5% CO2 incubator for 5 hours, 23 nL of compounds dissolved in DMSO, positive controls or DMSO only was transferred to the assay plate by a pin tool. The plates were incubated at 37 C for 16 hours. After 1 uL of LiveBLAzerTM B/G FRET substrate was added using a Flying Reagent Dispenser, the plates were incubated at room temperature for 2 hours, and fluorescence intensity was measured by an Envision plate reader.
Potency is the fitted concentration of half-maximal effect.

SMILES	Potency
CCCCCCCCCCCCCO	inactive
c1ccc2ncccc2c1	inactive
CN(C)C	inactive
CCCCCC=O	inactive
CCCOCCO	inactive
CN(C)CCCN1c2ccccc2Sc2ccc(Cl)cc21	10.9 µM (active)
Oc1c(Cl)ccc(Cl)c1Cl	inactive
c1ccc2c(c1)[nH]c1ccccc12	inactive
CCc1cccc2c3c([nH]c12)C(CC)(CC(=O)O)OCC3 (stereo not given)	inactive
COc1ccc(C(=O)c2ccccc2O)c(O)c1	inactive
COc1cc([C@H]2Oc3cc([C@H]4Oc5cc(O)cc(O)c5C(=O)[C@@H]4O)ccc3O[C@@H]2CO)ccc1O	inactive
Nc1cc([N+](=O)[O-])ccc1C(=O)O	inactive
NCCOCCO	inactive
Cc1ccc(S(=O)(=O)O)cc1C	inactive
O=C(O)CCCC(=O)O	inactive
Cc1ccc([N+](=O)[O-])c(C)c1	inactive
NCCS(=O)(=O)O	inactive
O=C1OC2(c3ccccc31)c1cc(I)c(O)c(I)c1Oc1c2cc(I)c(O)c1I	inactive
IC(I)I	inactive
C[C@]12C=CC(=O)C=C1CC[C@H]1[C@@H]3C[C@@H](O)[C@](O)(C(=O)CO)[C@@]3(C)C[C@H](O)[C@@]12F	inactive

SMILES	Potency
C1COCCN1	inactive
CC(=O)Oc1ccc(C(c2ccc(OC(C)=O)cc2)c2ccccn2)cc1	944 nM (active) and 271 nM (active)
CC(=O)Nc1ccc2c(c1)Cc1cc(NC(C)=O)ccc1-2	inactive
CCCCCCCC/C=C\CCCCCCCC(=O)O	inactive
[Na+]	inactive
Nc1cc(Cl)c(N)c(Cl)c1	inactive
c1ccc2cc3ccccc3cc2c1	inactive
NCCN	inactive
c1ccc2c(c1)ccc1cc3c(ccc4ccccc43)cc12	12.1 µM (active)
C=CCNCC=C	inactive
Nc1ccc2c(O)cc(S(=O)(=O)O)cc2c1	4.86 µM (active) and 2.43 µM (active)
COC(=O)c1ccc(C)cc1	inactive
C=C1C[C@H]2[C@@H]3C=C(C)C4=CC(=O)CC[C@]4(C)[C@H]3CC[C@]2(C)[C@@]1(OC(C)=O)C(C)=O	inactive
CC/C(=C(/CC)c1ccc(O)cc1)c1ccc(O)cc1	9.44 µM (active) and 13.6 µM (active) and 15.4 µM (active)
C=CC(=O)OCCCC	inactive
O=C(O)c1cc(=O)[nH]c(=O)[nH]1	inactive
COC(=O)CC(=O)OC	inactive
CCCCCCCCCCC(CO)CCCCCCCC (stereo not given)	inactive
O=S1(=O)CCCO1	inactive
CC(C)[C@@H]1CC[C@@H](C)CC1=O	inactive
